Assay outcomes as filed in PubChem BioAssay.
Compounds with a hit are over-represented: about 21% of the library has one in this group of screens.
HCV inh: inhibitors of hepatitis C virus infection; Huh7.5.1 HCVcc-Cre infection, luciferase reporter, 44 h; Potency, µM (doses to about 41.8 µM), for the others: at the top dose activity change, negative = inhibition, hits mostly inhibitors; actives 3.4% (n = 340,000); also: potency is read from the fitted curve at half-maximal effect; % is scaled to controls: 0 for no effect and ±100 for the full control effect
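After 44 h co-culture of compound, cells and HCVcc-Cre (~0.5 moi), substrate is added for 15 min at room temperature and luciferase measured over 15 sec. Cells were seeded at 1,000/well and pre-cultured 4 h.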
Pf growth 96h: inhibits malaria parasite growth, 96 h | actives 6.9% (n = 320,000) | AID 504834 | P. falciparum luciferase reporter growth, 96 h | Potency, µM (series often up to 28.7 µM), inactives show at the top dose activity change, negative = inhibition, usual class: inhibitors; also: potency is read from the fitted curve at half-maximal effect; % is scaled to controls: 0 for no effect and ±100 for the full control effect
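Compounds incubated with erythrocytes infected by luciferase-expressing P. falciparum (2% hematocrit, 0.05% parasitemia final) for 96 hours, 37 C in 5% CO2. Growth inhibition scored as decreased luciferase luminescence.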
Cycloheximide cs: counter-screen hit for Shiga toxin inhibitors, cycloheximide; AID 2314; cell reporter, cycloheximide protein synthesis inhibition counterscreen; max response, %; actives 12% (n = 300,000); in the data active = max response mostly above about 13%, no sharp cut-off; inactive = mostly below about 14%; also: read at 38.3 µM for the half of the compounds with a filed dose; 0% is about no effect
Shiga inhibitor: blocks Shiga toxin action in Vero cells; Vero cells, Shiga toxin protein synthesis inhibition reporter; inhibition, % at 38.7 µM; actives 9.2% (n = 290,000); AID 2315; in the data active = inhibition mostly above about 28%, no sharp cut-off; inactive = mostly below about 43%; also: 0% is about no effect
Pf growth 48h: inhibits P. falciparum growth in the first generation, 48 h. P. falciparum luciferase growth in erythrocytes, 48 h. Potency, µM (highest dose often 28.7 µM), inactives show top-dose activity change, negative = inhibition, most hits filed as inhibitors. actives 5.9% (n = 310,000); also: potency is read from the fitted curve at half-maximal effect; % is scaled to controls: 0 for no effect and ±100 for the full control effect
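Growth was read as firefly luciferase luminescence after a 48 h, 37 C, 5% CO2 exposure of compounds to reporter-bearing P. falciparum cultures (0.1% parasitemia, 2% hematocrit final) in Albumax-supplemented RPMI 1640.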
AMA1 RON2 block: AMA1-RON2 (P. falciparum) interaction inhibition; AlphaScreen AMA1-biotinylated RON2 peptide binding; Potency, µM (titrated, usually from 58.2 µM), for the others: at the highest dose activity change, negative = inhibition, hits mostly inhibitors; actives 0.2% (n = 360,000); AID 720542;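 also: potency is read from the fitted curve at half-maximal effect; 0% = vehicle wells and -100% = peptide control; nearly all actives have a fitted effect of over 45% in size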
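AMA1 (3D7) with his tag at 25 nM final met compounds first, then biotinylated RON2 peptide at 25 nM; detection used donor plus acceptor beads, 10 µg/mL apiece, read by AlphaScreen after 30 min at room temperature.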
* marks the source's active call; other numbers are inactive results; i = inactive; ? = inconclusive; . = no result shown; [ ] = dose if it differs, or a comment. Unless noted, calls follow the shape of the dose curve; as a rule, active = well fitted curve in the direction sought with a large enough effect; inconclusive = small, poorly fitted or top-dose-only effect, or another doubt; inactive = no such curve, though single readings can be large; an effect the other way counts as inactive or inconclusive.

SMILES	HCV inh	Pf growth 96h	Cycloheximide cs	Shiga inhibitor	Pf growth 48h	AMA1 RON2 block
CCN(CC(=O)Nc1ccccc1C(F)(F)F)C(=O)c1oc2ccc(OC)cc2c1C	?	?	.	.	?	-10%
COc1ccc(S(=O)(=O)Nc2cc3c4c(c2)CCC(=O)N4CCC3)cc1C	?	?	.	.	?	-15%
CC(=O)NC(CSC(CC(=O)c1ccco1)c1ccc(C)cc1)C(=O)O (centres undefined)	1%	-4%	57*	105*	19%	-1%
COc1ccc(C(=O)CSc2nncn2C)cc1	15%	.	3	19	10%	8%
CN1CCN(c2ccc(Nc3c4ccccc4nc4ccccc34)cc2)CC1	.	.	-13	-14	.	.
COc1ccc(-n2nc(C(=O)NCC(=O)N3CCN(c4ccccc4OC)CC3)c3ccccc3c2=O)cc1OC	-26%	?	3	-7	1.7µM*	14%
CCOC(=O)N1CCN(C(=O)C2CCC(=O)N(Cc3ccccc3OC)C2)CC1 (centres undefined)	.	.	.	.	.	5%
CC1=N/C(=C/c2cccnc2)C(=O)O1	-3%	3%	34*	26	12%	8%
CCOc1cc(OCC)c(C(C)=O)cc1OCC	15%	?	.	.	97%	-6%
Cc1cc(C)cc(N2CCN(C(=O)N3CCOCC3)CC2)c1	16%	6.6µM*	-2	-2	-4%	-4%
COc1cc(NC(C)=O)c2ncccc2c1NC(C)=O	22%	44%	-3	29	-3%	-7%
CC(=O)c1ccc(OC(=O)/C=C/c2ccccc2)cc1	17%	10µM*	-2	10	20%	-5%
CCOC(=O)c1sc(NC(=O)CN2C(=O)NC3(CCC(C)CC3)C2=O)c(C(=O)OCC)c1C (centres undefined)	-6%	-7%	.	.	?	0%
CN(C)CCNC(NC(=O)c1cccs1)C(Cl)(Cl)Cl (centres undefined)	2%	?	3	-6	-4%	8%
COc1cc2nc(=S)n3[nH]c(CCn4nc(C)cc4C)nc3c2cc1OC	-11%	-10%	9	-3	2.9µM*	16%
Cc1cc(N2CCCC2)nc(SCC(=O)c2ccccc2)n1	-18%	9%	6	-20	43%	7%
Cc1cc2nc(C3CCCCC3)c(Cc3cccc(F)c3)n2c(C)c1Br	.	.	.	.	.	-16%
O=C(C(Cl)c1ccccc1)N1CCOCC1 (centres undefined)	?	?	10	-6	?	5%
Cc1ccc(N(CC(=O)NC(C)C)C(=O)CCC(=O)Nc2nccs2)c(C)c1	-19%	22%	28*	-2	-4%	-1%
CCc1ccc(-c2nnn(CCC#N)n2)cc1	3%	-14%	29*	40*	36%	1%
Nc1ccc(-c2nc3ccc([N+](=O)[O-])cc3[nH]2)cc1	-26%	?	63*	52	177%	4%
CCCCNC(C(=O)Nc1ccc(Cl)c([N+](=O)[O-])c1)c1ccccc1 (centres undefined)	-13%	12µM*	-3	-6	?	8%
CC(/C=C/c1ccc(N(C)C)cc1)=N\N=C1\NC(=O)CC(C(=O)Nc2ccccc2)S1 (centres undefined)	-25%	23%	49*	63*	62%	5%
O=C(Nc1ccc(Br)cn1)c1ccc(Br)s1	?	245%	62*	108*	144%	0%
COc1cc(SC)ccc1C(=O)NC(C)C	-14%	4%	4	23	2%	4%
SMILES	HCV inh	Pf growth 96h	Cycloheximide cs	Shiga inhibitor	Pf growth 48h	AMA1 RON2 block
Cc1ccc(Cl)cc1N1CCN(C(=O)CCCn2c(=O)c3cccn3c3cccnc32)CC1	?	?	6	8	?	0%
Cc1cc(NC(=O)C(C)C)ncc1NC(=O)c1cccc(F)c1	-14%	?	-1	0	-4%	-7%
O=C(NCc1cccnc1)c1cc(C2CCCCN2C(=O)c2ccc3ccccc3c2)on1 (centres undefined)	.	.	.	.	.	-5%
CC(=O)c1ccc(OCc2nnn(CC(=O)O)c2-c2ccccc2)cc1	.	.	.	.	.	0%
CCN(CC)c1ccc(/C=N/NC(=O)Nc2ccccc2)cc1	?	1%	35*	71*	66%	?
COc1ccccc1N(CC(=O)Nc1ccccc1C(=O)NCC(C)C)S(C)(=O)=O	-5%	.	5	-19	8.3µM*	1%
CC(C)C(=O)Nc1cccnc1	3%	29%	-3	-5	7%	-9%
Cc1ccc(C)c(OCCC(=O)OCc2csc(CC(=O)Nc3ccccc3C)n2)c1	5%	?	.	.	12µM*	-14%
O=C(CSc1nc2ccccc2[nH]1)c1ccc2c(c1)OCO2	-4%	?	57*	91*	-90%	4%
COc1ccccc1C(=O)COC(=O)C1CCN(S(=O)(=O)c2ccccc2)CC1	.	.	.	.	.	2%
Cc1cc(C)n(CCCNC(=O)c2ccc(C)c(S(=O)(=O)N3CCOCC3)c2)n1	?	?	.	.	?	7%
N=c1n(Cc2ccccc2)c2ccccc2n1CC(O)c1ccco1 (centres undefined)	-6%	?	-3	-8	.	1%
Cn1cccc1Cc1nnc(SCC(=O)Nc2ccc3c(c2)OCCO3)n1CCc1ccccc1	-17%	12µM*	5	-4	.	-16%
COC(=O)c1ccccc1NC(=O)Cn1nnc(-c2ccc3c(c2)OCO3)n1	21%	0%	-2	-12	-20%	-12%
Cc1c(Nc2cc(N3CCOCC3)c3nonc3c2[N+](=O)[O-])c(=O)n(-c2ccccc2)n1C	.	?	-1	-9	-7%	.
CCOc1c(/C=C(\C#N)C(N)=O)c2ccccc2n1CC	?	13µM*	-2	-5	4%	-4%
CCCN(CCC)S(=O)(=O)c1ccc(C(=O)Nc2ccc(OCC(=O)N3CCOCC3)cc2)cc1	?	.	-6	5	?	-12%
CCOC(=O)c1c(/N=C/c2ccc(C)cc2O)sc2c1CCC2	?	37%	0	3	6%	6%
O=C(NCCc1cccs1)C(c1ccccc1)c1ccccc1	8%	12µM*	0	19	-35%	1%
Cc1ccc2c(c1)C1C=CCC1C(C(=O)O)N2 (centres undefined)	1%[0.335 µM]	2.6µM*	-5	-14	?	.
CC(C)CC(=O)C1CCCN(C(=O)c2ccc3oc(Cc4ccccc4)nc3c2)C1 (centres undefined)	22µM*	18%	11	-6	14%	6%
Cc1onc(-c2ccccc2)c1C(=O)N1CCCN2C(=O)c3ccccc3C21 (centres undefined)	14%	10µM*	-1	-7	?	2%
CC(OCc1ccccc1)C(NC(=O)OC(C)(C)C)C(=O)NC1COC2CC(n3ccc(=O)[nH]c3=O)OC12 (centres undefined)	.	.	-1	3	.	.
CCn1ncc(Br)c1C(=O)Nc1c(C)nn(Cc2c(F)c(F)c(F)c(F)c2F)c1C	?	?	7	1	-11%	-8%
CSc1ccc(CC(=O)N2CCC(n3nccc3NC(=O)C3CC3)CC2)cc1	2%	?	45*	75*	66%	-12%
O=C(C[n+]1ccccc1)N/N=C/c1ccc(Cl)c(Cl)c1	31%	?	-1	4	8.3µM*	-19%
O=C(N/N=C/c1ccc[nH]1)c1ccccc1OCc1ccc(F)cc1	-22%	-10%	-5	-7	-5%	8%
CCc1ccc(NC(=O)CCc2ccc(C)o2)cc1	?	-19%	37*	.	22%	12%
